# SW480 rerep – DNA re-replication induction in SW480 cells; SW480 DNA re-replication, Hoechst DNA content imaging, 48 h; Potency, µM (series often up to 46.1 µM), for the others: top-dose re-replication activation, actives largely listed as activators; actives 1.8% (n = 340,000); further: % of control where 0% means no effect; nearly all actives have a fitted effect of over 55% in size
#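 Cells (250 per well) received 23 nL compound or DMSO by pin tool and were kept 48 hr at 37 C, 5% CO2. Nuclei were then stained with Hoechst for 40 min and scanned for DNA content.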
# KB-3-1 tox – kills parental KB-3-1 adenocarcinoma cells | KB-3-1 viability, CellTiter-Glo ATP luminescence, 72 h | AID 1347075 | Potency, µM (doses to about 46.1 µM), actives largely listed as cytotoxic | actives 1.4% (n = 400,000); further: on the % scale 0 is the no-effect control and ±100 the full control effect; nearly all actives have a fitted effect of over 60% in size
#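 Parental KB-3-1 adenocarcinoma cells in phenol-red-free DMEM with 10% FBS were pin-treated with compounds at several concentrations, incubated 72 h at 37 °C, and viability read by CellTiter-Glo luminescence; concentration-effect curves were fitted after normalization.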
# MCF10A rereplic – inducers of DNA re-replication in MCF 10A breast cells. actives 2.9% (n = 350,000). Potency, µM (highest dose often 46.1 µM), for inactives: at the highest dose activity, positive = re-replication, actives largely listed as activators. AID 624296. MCF 10A DNA re-replication, Hoechst nuclear intensity, 48 h; further: % of control where 0% means no effect; nearly all actives have a fitted effect of over 50% in size
# PTAP TSG101 blk – blocks PTAP/TSG101 interaction to inhibit HIV-1 budding; 340,000 tested, under 10 active; Fluorescence polarization, FITC-PTAP peptide / Tsg101 binding; Potency, µM (titrated, usually from 115 µM), without a hit: at the top dose activity change, negative = inhibition, hits mostly inhibitors; Q99816; active means well fitted inhibition curve with a large enough effect in the main read-out, with a control signal flat, not every such curve was filed as active; inconclusive means small, poorly fitted or top-dose-only effect, or effect the other way, or a change in a side signal; inactive means no such curve, though single readings can be large or run the other way; further: % of control where 0% means no effect
# Target sequence (Q99816 whole entry, looked up): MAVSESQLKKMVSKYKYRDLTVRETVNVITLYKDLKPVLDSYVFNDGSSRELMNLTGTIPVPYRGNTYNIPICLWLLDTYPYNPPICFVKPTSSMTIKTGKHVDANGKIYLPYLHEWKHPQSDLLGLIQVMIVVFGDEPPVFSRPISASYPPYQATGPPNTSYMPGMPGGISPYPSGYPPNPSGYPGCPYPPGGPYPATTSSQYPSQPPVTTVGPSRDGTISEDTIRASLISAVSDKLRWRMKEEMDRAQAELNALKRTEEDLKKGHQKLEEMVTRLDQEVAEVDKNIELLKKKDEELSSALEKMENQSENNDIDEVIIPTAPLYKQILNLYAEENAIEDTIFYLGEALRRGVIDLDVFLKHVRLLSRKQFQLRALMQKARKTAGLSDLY
#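 Steps: Tsg101 binding domain dispensed (10 uM final), compounds pinned in DMSO, FITC-labeled PTAP-motif peptide added (50 nM final); after 20 min binding at room temperature, polarization measured.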
# RGS4 inhibitor – inhibitors of human regulator of G protein signaling 4. P49798. actives 0.039% (n = 390,000). AID 504845. Potency, µM (series often up to 114 µM), without a hit: at the top dose activity change, negative = inhibition, actives largely listed as inhibitors. Transcreener GDP fluorescence polarization, RGS4-accelerated GTP hydrolysis; further: on the % scale 0 is the no-effect control and ±100 the full control effect; nearly all actives have a fitted effect of over 75% in size
# Target sequence (P49798 whole entry, looked up): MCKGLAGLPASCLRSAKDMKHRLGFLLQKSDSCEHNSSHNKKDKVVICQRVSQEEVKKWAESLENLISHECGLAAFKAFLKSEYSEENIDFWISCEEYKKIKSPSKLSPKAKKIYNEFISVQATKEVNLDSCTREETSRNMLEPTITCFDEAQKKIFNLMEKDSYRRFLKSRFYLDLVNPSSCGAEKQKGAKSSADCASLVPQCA
#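 MLSMR compounds (23 nl, pin-transferred) preincubated 10 min at room temperature with a 500nM (2x) first reagent, then RGS4 at 900nM (2x) plus Transcreener GDP mix added; fluorescence polarization (620/688 nm) read before and after 90 min at 30 °C.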
# KB-V1 cytotox – KB-V1 MDR subline cytotoxicity; KB-V1 MDR cells viability, CellTiter-Glo, 72 h; Potency, µM (series often up to 46.1 µM), most hits filed as cytotoxic; actives 3.4% (n = 400,000); AID 1347076; further: on the % scale 0 is the no-effect control and ±100 the full control effect; nearly all actives have a fitted effect of over 60% in size
#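 Readout: CellTiter-Glo luminescence, 10 min after addition. Cells: KB-V1 MDR subline, 72 h at 37 degrees C with compound. Analysis: corrected, normalized data fitted to concentration-effect curves.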
# An asterisk follows results filed as active; i = inactive; ? = inconclusive; . = no result given; ! = not active in a repeat; [ ] = dose if it differs, or a comment. The list is not random: actives were taken first. Their share in the collection is about 6.6%. Unless noted, the call rests on the fitted dose curve; in most records, active means well fitted curve in the direction sought with a large enough effect; inconclusive means small, poorly fitted or top-dose-only effect, or another doubt; inactive means no such curve, though single readings can be large; an effect the other way counts as inactive or inconclusive. Potency means the concentration at half of the fitted maximal effect.
SMILES,SW480 rerep,KB-3-1 tox,MCF10A rereplic,PTAP TSG101 blk,RGS4 inhibitor,KB-V1 cytotox
Cc1ccc(CN2CCN(C3CCN(C(=O)c4ccc(C)cc4)CC3)C(=O)C2=O)cc1,.,i,.,.,-5.4%,i
Fc1ccc(CSc2nnc3ccccn23)c(Cl)c1,?,i,-2.8%,-1.7%,-17.9%,?
Cc1cccc(NC(=O)C2(c3cccs3)CCOCC2)n1,-53.8%,i,-3.3%,-5.3%,3.3%,16.4µM*
CCc1ccc2nc(-c3cccc(C)c3)nc(SCC(=O)NCC3CCCO3)c2c1 (stereo unspecified),-4.5%,i,-3.7%,-0.6%,7.6%,2.59µM*
COC(=O)c1ccccc1NC(=O)c1ccccc1N(C)S(C)(=O)=O,2.1%,i,3.8%,-7.0%,13.4%,i
O=C1CC(c2ccsc2)c2ccc3ccccc3c2N1 (stereo unspecified),5.0%,?,?,-1.7%,-2.9%,i
O=C(CSC1=Nc2ccccc2N=C(c2ccc(F)cc2)C1)Nc1cc(F)ccc1F,.,i,.,.,-20.0%,?
O=C(Cc1nc2ccccc2[nH]c1=O)c1ccccc1,28.7%,?,20.6µM*,?,-14.7%,i
COc1cccc(C(=O)CC2(O)C(=O)Nc3ccc(Cl)cc32)c1 (stereo unspecified),.,i,.,.,-19.2%,?
COc1ccccc1-c1cc(C(=O)NCc2ccc(F)cc2)no1,14.2%,i,?,.,9.7%,16.4µM*
CCc1ccc(C2=CC(c3cc(Br)ccc3F)n3ncnc3N2)cc1 (stereo unspecified),?,8.2µM*,17.1%,-9.4%,-9.3%,9.2µM*
COc1ccc(C)cc1NC(=O)C(=O)NNC(=O)COc1ccc(Cl)cc1,-6.5%,i,20.6µM*,-3.3%,11.1%,i
Cc1[nH]c2ccccc2c1C(=O)C(=O)Nc1ccc2c(c1)OCCO2,3.8%,i,1.0%,-3.4%,7.7%,i
Cc1ccc(C)c(C(=O)Nc2cc(C)nn2-c2nc(C)cc(C)n2)c1,8.1%,20.6µM*,?,-4.5%,27.9%,?
COc1ccc(CCNC(=O)CCCn2c(=O)c3ccccc3n(CC(=O)Nc3ccccc3C)c2=O)cc1OC,.,i,.,.,4.6%,?
COc1ccc(OC)c(Nc2cc(-c3ccccc3)nc(N)n2)c1,2.59µM*,1.03µM*,0.651µM*,-1.3%,-7.6%[11.4 µM],1.3µM*
COc1ccc(NC(=O)/C(N=Nc2cc(S(=O)(=O)Nc3ccc(OC)cc3)ccc2OC)=C(\C)O)cc1,-71.5%,?,0.581µM*,-6.7%,7.7%,i
N#Cc1cnc(SCC(=O)c2ccccc2)nc1N,-21.8%,i,?,-6.0%,?,i
COc1ccccc1N1CCN(Cc2cc(=O)oc3cc(C)ccc23)CC1,.,i,.,.,.,i
Cc1cc(-c2nc3ccccc3o2)c2ccccc2n1,7.1%,i,4.9%,-4.7%,13.5%,13µM*
CCOc1ccc(/C=C/c2nc(C#N)c(NCCCOC)o2)cc1,2.06µM*,5.17µM*,3.66µM*,0.9%,?,2.06µM*
O=C(CSC1=Nc2ccccc2C2=NC(Cc3ccccc3)C(=O)N12)Nc1ccccc1F (stereo unspecified),.,i,.,.,-13.3%,i
Cc1cc(C)cc(N(CC(=O)Nc2c(C)cc(C)cc2C)S(=O)(=O)c2c(C)nn(C)c2C)c1,.,i,.,.,-8.5%,i
Cc1ccc(Cn2c(C(CO)Nc3nc(-c4ccc(F)cc4)cs3)nc3ccccc32)cc1 (stereo unspecified),17.6%,16.4µM*,?,-2.2%,-37.7%,i
O=C(CSc1nc2[nH]c(=O)cc(O)c2s1)Nc1nncs1,9.4%,i,-3.7%,-1.6%,?,i
SMILES,SW480 rerep,KB-3-1 tox,MCF10A rereplic,PTAP TSG101 blk,RGS4 inhibitor,KB-V1 cytotox
O=C(CCCc1nc(-c2ccc(Cl)cc2)no1)N1CCOCC1,-11.2%,?,2.5%,-4.8%,-15.7%,9.2µM*
O=C(NCCc1ccccc1)c1ccc2c(c1)CCN2S(=O)(=O)c1ccccc1,.,i,.,.,-12.7%,i
COc1cc(-c2cc(=O)c3c(C)cc(O)cc3o2)cc(OC)c1OC,-1.2%,?,1.6%,-1.0%,?,2.59µM*
O=C(CN1C(=O)COc2ccccc21)NCCCN1CCOCC1,2.7%,i,-1.2%,-0.9%,17.0%,?
S=c1[nH]nc(-c2ccc3ccccc3n2)n1-c1cc(Cl)cc(Cl)c1,-0.9%,i,20.0%,-0.1%,?,16.4µM*
COC(=O)CC1Oc2ccc(C)cc2-n2cc(-c3ccc(F)cc3)nc21 (stereo unspecified),.,i,.,.,-19.8%,i
COc1ccc(Nc2oc(/C=C/c3cc(OC)c(OC)c(OC)c3)nc2C#N)cc1,.,.,.,.,-1.3%,.
Cc1c(/C=N\NC(=O)c2csc3ccccc23)cnn1C,20.6µM*,?,?,7.2%,0.4%,?
CCOC(=O)C1CCCN(C(=O)c2cc(-c3ccc(C)cc3)nc3ccccc23)C1 (stereo unspecified),-1.3%,i,?,-3.8%,-14.6%,11.6µM*
COc1cc(OC)c(OC)cc1/C=C/c1nc2ccccc2o1,.,i,.,.,.,i
COc1ccc(CNc2oc(/C=C/c3cccc(OC)c3)nc2C#N)cc1,.,i,.,.,-3.1%,i
CC(Sc1nnc2ccc3ccccc3n12)C(=O)Nc1ccc(Cl)cc1 (stereo unspecified),.,.,.,.,-14.4%,.
COc1ccc(C(=O)NCC(c2cccnc2)N2CCN(c3ccc(F)cc3)CC2)cc1OC (stereo unspecified),-19.0%,i,?,-4.2%,17.2%,i
COCCOC(=O)c1c(C)n(S(=O)(=O)c2ccc(C)cc2)c2ccc(NS(=O)(=O)c3ccc(C)cc3)cc12,.,i,.,.,-17.3%,i
Cc1ccc(NC(=O)COC(=O)c2ccccc2OCC(=O)N(C)C)cc1,.,?,.,.,.,i
Cc1ccc(OCC(=O)N/N=C/c2cc([N+](=O)[O-])ccc2N2CCCCC2)cc1,-2.5%,i,12.9%,1.0%,16.6%,i
NC(=O)CSc1ncc2c(n1)-c1ccccc1N(Cc1cccc(F)c1)S2(=O)=O,.,i,.,.,-3.7%,i
CC(=O)Nc1nonc1-c1nnc(SCc2cccc(Br)c2)n1C,.,i,.,.,-24.8%,i
Nc1c(C(=O)NC2CCCC2)c2nc3ccccc3nc2n1/N=C/c1ccco1,1.46µM*,i,?,-5.3%,13.2%,i
CCOc1cc(C)c(S(=O)(=O)Nc2ccc(Cl)cn2)cc1C,15.6%,i,23.1µM*,-5.2%,26.3%,?
CC(C)(C)c1ccc(NC(=O)N2CCCN(c3ccc([N+](=O)[O-])cn3)CC2)cc1,2.2%,?,-12.6%,34.3%,-2.3%,10.3µM*
